# Nrf2 ARE act: activates Nrf2 signaling | Potency, µM (titrated, usually from 46.1 µM), for inactives: at the highest dose activation, hits mostly activators | AREc32 ARE-luciferase reporter (MCF7-derived line), luminescence, 24 h | 410,000 compounds, 0.31% hits; further: % of control where 0% means no effect; nearly all actives have a fitted effect of over 65% in size
#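 ARE activation measured as luciferase luminescence (Steady-Glo, 30 min RT) in AREc32_Fluc cells after 24 hr compound exposure at 37 deg C, 5% CO2; cells seeded overnight at 1000/well in OPTI-MEM, 5% FBS.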
# IDH1 R132H inh: blocks human mutant IDH1 R132H enzyme | IDH1-R132H enzyme, NADPH consumption, diaphorase/resazurin fluorescence | Potency, µM (top dose mostly 76.6 µM), without a hit: at the top dose activity change, negative = inhibition, hits mostly inhibitors | 390,000 compounds, 0.093% hits; further: on the % scale 0 is the no-effect control and ±100 the full control effect; nearly all actives have a fitted effect of over 65% in size
# Target sequence (O75874 whole entry R132H, stated change not applied): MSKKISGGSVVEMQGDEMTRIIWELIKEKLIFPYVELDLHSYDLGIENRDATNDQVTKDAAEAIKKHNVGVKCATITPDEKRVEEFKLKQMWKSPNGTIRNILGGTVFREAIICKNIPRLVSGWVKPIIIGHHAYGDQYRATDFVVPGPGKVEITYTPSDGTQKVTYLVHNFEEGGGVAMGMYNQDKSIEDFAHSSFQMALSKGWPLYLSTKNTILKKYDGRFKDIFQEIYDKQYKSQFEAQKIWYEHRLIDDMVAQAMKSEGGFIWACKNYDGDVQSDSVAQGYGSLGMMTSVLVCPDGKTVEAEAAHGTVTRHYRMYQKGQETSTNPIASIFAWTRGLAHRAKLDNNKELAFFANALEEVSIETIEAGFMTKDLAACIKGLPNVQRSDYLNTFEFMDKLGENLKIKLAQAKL
#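 IDH1-R132H (0.5 ug/mL) preincubated 30 min with compound, then NADPH (0.016 mM) and alpha-KG (2 mM) added; 80 min at RT, pH 7.5. Remaining NADPH coupled via diaphorase/resazurin to fluorescence (540/590 nm); concentration-response curves normalized to no-enzyme control.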
# Nrf2 inh: inhibitors of Nrf2 signaling. Potency, µM (series often up to 46 µM), without a hit: at the highest dose activity change, negative = inhibition, hits mostly inhibitors. A549 ARE-Fluc reporter, luciferase luminescence, 18-24 h. 360,000 compounds, 2.1% hits; further: on the % scale 0 is the no-effect control and ±100 the full control effect; nearly all actives have a fitted effect of over 60% in size
#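 Quantitative HTS in A549 cells stably bearing an antioxidant response element-firefly luciferase construct. Inhibition of Nrf2-driven transcription was scored by luminescence after 18-24 h of compound exposure at 37 °C.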
# ELG1 repair inh: ELG1-dependent DNA repair inhibition | HEK293T ELG1-luciferase reporter, luminescence, 16 h; DNA damage induced by 5-fluorouridine | Potency, µM (doses to about 46.1 µM), for inactives: at the highest dose activity change, negative = inhibition, hits mostly inhibitors | 330,000 compounds, 2.3% hits | AID 504467; further: on the % scale 0 is the no-effect control and ±100 the full control effect; nearly all actives have a fitted effect of over 55% in size
#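 Reporter activity after DNA damage by 5-fluorouridine is monitored. Compound-treated cells incubate 16 hr at 37 °C, then ONE-Glo is added for 30 min before luminescence reading.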
# A549 viability: counter-screen for Nrf2 inhibitors: cytotoxicity in A549 cells; Potency, µM (doses to about 46 µM), for the others: at the highest dose activity change, negative = cytotoxicity, hits mostly inhibitors; A549 ARE-Fluc cells, CellTiter-Fluor viability, 18-24 h; 390,000 compounds, 0.16% hits; AID 504648; further: on the % scale 0 is the no-effect control and ±100 the full control effect
#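 A549 ARE-Fluc cells in 5% FBS OPTI-MEM, 5000 cells/well, rested 2 h then exposed to compounds in concentration-response for 18-24 h at 37 °C. Viability by CellTiter-Fluor fluorescence (Ex 405/Em 525) after 30 min; luciferase luminescence (BugLite, 15 min, RT) read afterwards.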
# * hit, by the source's call; u = inconclusive; x = no result given; [ ] = dose if it differs, or a comment. Hits are enriched below; roughly 3.8% of the tested compounds scored in any of these assays. The call rests on the fitted dose curve; in most records, active means well fitted curve in the direction sought with a large enough effect; inconclusive means small, poorly fitted or top-dose-only effect, or another doubt; inactive means no such curve, though single readings can be large; an effect the other way counts as inactive or inconclusive. Potency means the concentration at half of the fitted maximal effect.
SMILES,Nrf2 ARE act,IDH1 R132H inh,Nrf2 inh,ELG1 repair inh,A549 viability
Cc1csc2ncnc(N3CCN(S(=O)(=O)c4cccc(C(F)(F)F)c4)CC3)c12,-1%,6%,5.2µM*,u,-21%
COc1ccc(-c2nnc3ccc(SC(C)C)nn23)cc1OC,x,x,u,x,-17%
Cc1ccc(NC(C)C(=O)N/N=C/c2ccc([N+](=O)[O-])s2)cc1 (stereo not given),0%,8%,u,u,u
CC1Cc2cc(S(=O)(=O)NCc3ccccc3Cl)ccc2N1C(=O)C1CCC1 (stereo not given),0%,11%,26µM*,x,-14%
O=C(COc1ccc(Cl)cc1Cl)Nc1ccc(CN2CCOCC2)cc1,-1%,5%,u,-14%,-15%
O=C(c1cc(-c2ccncc2)nc2ccc(Cl)cc12)N1CCN(Cc2ccc3c(c2)OCO3)CC1,2%,0%,-20%,15µM*,1%
CC(C)N1C(=O)/C(=C/c2nc3ccccc3c(=O)n2-c2ccccc2)c2ccccc21,u,u,u,21µM*,u
COc1ccc(OC)c(NC(=O)c2nnn(Cc3ccc(Br)cc3F)c2N)c1,4%,-5%,1%,21µM*,12%
Cn1nnnc1Sc1ncnc2scc(-c3ccc4c(=O)ccoc4c3)c12,x,x,16µM*,x,u
O=C(COc1ccccc1C(=O)Nc1ccccc1)c1ccc(F)cc1,0%,1%,u,3%,2%
COc1ccc(OC)c(NC(=O)c2c(NCc3ccc(OC)c(OC)c3)sc3c2CCC(C)C3)c1 (stereo not given),17%,-11%,x,x,u
CC(=O)c1cccc(NC(=O)COc2ccccc2C(=O)c2cc(C#N)c(=O)n(C3CCCCC3)c2)c1,0%,2%,10%,10µM*,0%
OC[C@@H]1CN(Cc2ccco2)C[C@H](n2cnc3c(NCc4ccc(F)cc4)ncnc32)O1,3%,x,x,x,x
Cc1cc2c(s1)c1cnn(Cc3cccc(Cl)c3)c(=O)c1n2C,x,x,u,x,-4%
C[C@H](CO)N1C[C@H](C)[C@@H](CN(C)S(=O)(=O)c2ccccc2)Oc2ccc(NC(=O)C3CC3)cc2C1=O,2%,18%,-8%,18µM*,-2%
COc1cccc(NC(=O)N(Cc2cc3cc(C)cc(C)c3[nH]c2=O)CC2COCCO2)c1 (stereo not given),0%,3%,-21%,7.3µM*,-16%
COc1ccc(-c2[nH]ncc2/C=C(/C#N)C(=O)NC2CCCCC2)cc1,0%,10%,u,u,-29%
COc1ccc(N2CC(NS(=O)(=O)c3cccnc3)CC2=O)cc1 (stereo not given),0%,0%,6%,2%,1%
O=C(CN1CCCCC1)Nc1nnc(-c2ccccc2)s1,u,5%,25%,u,-1%
CCCn1c(SCC(=O)Nc2ccccc2N2CCCCC2)nc2c1c(=O)n(C)c(=O)n2C,-1%,-5%,u,7.3µM*,-1%
CC(=O)Nc1ccc(NC(=O)c2cccc(S(=O)(=O)N3CCCCCC3)c2)cc1,-1%,-1%,-24%,30%,3%
N#CN1CCC(NS(=O)(=O)c2ccc(F)cc2)C1 (stereo not given),x,x,8%,x,-2%
COc1ccc(-c2cnc(OC(C)(C)C)nc2OC(C)(C)C)cc1OC,0%,3%,23µM*,-15%,u
COc1ccc(NC(=O)c2cccc3c2C(=O)c2ccc(-c4ccc(F)cc4OCc4ccccc4)cc2S3(=O)=O)cc1,0%,-1%,-4%,5%,-13%
Cc1ccc(C(=O)OCc2nc3ccccc3s2)o1,10µM*,-7%,u,u,2%
SMILES,Nrf2 ARE act,IDH1 R132H inh,Nrf2 inh,ELG1 repair inh,A549 viability
CC(C)c1ccc(Nc2c(-c3ccccn3)nc3ccccn23)cc1,1%,u,u,x,u
Cc1c(Cl)cccc1NS(=O)(=O)c1cc2c(cc1F)NC(=O)CC2,x,x,u,x,-3%
COc1ccc(-c2cc(C(F)(F)F)n3nc(C(=O)NCC45CC6CC(CC(C6)C4)C5)cc3n2)cc1,-1%,4%,15µM*,x,-10%
Cc1ccc(NC(=O)Cc2nc(COC(=O)c3c(F)cccc3Cl)cs2)cc1,1%,3%,-15%,18µM*,-4%
O=C(Nc1ccc(Cl)c(Cl)c1)Nc1nnc(CSc2ccccc2)s1,2%,-3%,7.3µM*,u,u
CN(C(=O)c1ccc(NC(=O)Cc2cccc(NC(=O)C3CCCN(C(=O)C4CCC4)C3)c2)cc1)C1CC1 (stereo not given),1%,-10%,-8%,x,8%
COc1ccc(S(=O)(=O)N(CC(=O)Nc2ccc(F)c(Cl)c2)c2ccc(C)cc2)cc1OC,-1%,4%,x,x,-1%
Cc1ccc(CN2C(=O)C3(c4ccccc42)N(c2ccc(C)c(Cl)c2)C(=O)CS3(=O)=O)cc1 (stereo not given),-1%,24%,u,x,-1%
CS(=O)(=O)N1CCN(c2ccc(NC(=O)c3ccc([N+](=O)[O-])o3)cc2)CC1,u,8%,-9%,u,13µM*
CCN(CC(=O)Nc1ccc(NC(C)=O)cc1)C(=O)CSc1ncnc2sc(C)c(C)c12,0%,8%,1%,u,-6%
O=S(=O)(c1ccc2c(c1)OCCO2)N1CCN(S(=O)(=O)c2cccc(Cl)c2F)CC1,x,x,13%,x,3%
COc1ccc(C(C(=O)NC2CCCC2)N(C(=O)c2snc(C(N)=O)c2N)c2ccccc2OC)cc1OC (stereo not given),0%,-7%,-11%,0%,-8%
O=C(Nc1ccccc1)N1CCN(c2cccc(C(F)(F)F)c2)CC1,-1%,1%,23µM*,u,-16%
O=C(Cc1ccccc1)Nc1sc2c(c1C(=O)Nc1cccc(Cl)c1)CCCC2,x,x,0%,x,4%
CCCCn1c(SCC(=O)N2c3ccccc3CCc3ccccc32)nc2c1c(=O)n(C)c(=O)n2C,0%,12%,u,21µM*,-1%
O=C(Nc1ccc(F)cc1)N1CCN(c2nc3ccccc3s2)CC1,2%,-1%,21µM*,u,-7%
O=C(NCc1ccco1)c1ccc2c(c1)N(Cc1ccccc1)C(=O)CS2,5%,1%,23µM*,u,-1%
O=c1c(-c2ccco2)[n+]([O-])c2ccccc2n1OCc1ccccc1,3.2µM*,15%,14%,u,0%
CNC(=S)N(C)[C@H]1c2c(ccc3ccccc23)OC[C@H]1CO,0%[9.22 µM],14%,16%,23µM*,-1%
COc1ccc(-c2nc(N)ncc2-c2ccccc2)c(O)c1,0%,-1%,14%,24%,12%
CC(=O)N(c1ccc(Cl)cc1)C1SC(=O)N(c2ccccc2)C1=O (stereo not given),x,x,0%,x,-1%
O=C(Nc1ncc2c(n1)-c1ccccc1CC2)c1ccc(F)cc1,17%,21%,-8%,-22%,-5%
CCOC(=O)c1c(/N=C/N(C)C)sc(/C=N/Nc2ccccc2)c1-c1ccccc1Cl,4%,6%,u,21µM*,-19%
C=CC(=O)Nc1cccc(Nc2nc(N[C@H]3CC[C@H](N(C)C)CC3)nc3c2ncn3C(C)C)c1,-3%,3%[38.3 µM],0.58µM*,x,2.6µM*
